± gives the standard deviation.
Each compound was assayed on RAW-Dual (murine macrophage reporter line) (assay: NF-kB reporter (SEAP) activity fold change vs agonist alone; higher = enhanced NF-kB activity). Conditions: modulator concentration 10 µM; agonist: CpG ODN 1826 0.5 ug/mL.
In short: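 Overnight stimulation with a PRR agonist followed pre-incubation for 1 hour at 37 °C with compound at 10 μM final. This was done in RAW-Dual murine macrophage reporter cells seeded at 50 000 per well in 384-well plates. NF-κB (SEAP, QUANTI-Blue absorbance at 620 nm) and IRF (Lucia luciferase, QUANTI-Luc luminescence) were read from the supernatant. Each reporter's fold change relative to the mean agonist-only control on the same plate was averaged over replicate plates.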

Row | Structure (SMILES) | NF-kB reporter
1 | CCc1c(C)nc(-n2nc(C)cc2NC(=O)CSCc2ccccc2)[nH]c1=O | 0.901 ± 0.056
2 | COC(=O)Nc1nc2cc(S(=O)c3ccccc3)ccc2[nH]1 (centres undefined) [Prestw-1459] | 1.03 ± 0.087
3 | Cc1[nH]c2ccccc2c1CCNCc1ccc(/C=C/C(=O)NO)cc1 | 0.22 ± 0.015
4 | O=C(CSc1nc(-c2ccccc2)c(-c2ccccc2)[nH]1)N1CCOCC1 | 1.05 ± 0.32
5 | O=[N+]([O-])c1ccc2nc(S)sc2c1 | 0.847 ± 0.068
6 | Cc1n[nH]c(C)c1CCC(=O)NC1CCC(F)(F)CC1 | 0.921 ± 0.068
7 | O=C(Nc1nc2ccc(Cl)cc2s1)c1ccc(Br)s1 | 0.998 ± 0.062
8 | CC1(C)[C@H](C(=O)O)N2C(=O)C[C@H]2S1(=O)=O | 0.998 ± 0.11
9 | NCC(=O)O | 0.965 ± 0.073
10 | Br.C=CCn1c(=N)n(CC(=O)c2cccc([N+](=O)[O-])c2)c2ccccc21 | 0.571 ± 0.058
11 | Cc1cc(OC2CCN(C(=O)c3csc(C)n3)CC2)nc(C)n1 | 1.01 ± 0.051
12 | Ic1ccc(N=Cc2ccc(C=Nc3ccc(I)cc3)cc2)cc1 | 1.03 ± 0.081
13 | O=Cc1ccc(OC(=O)c2cccc(C(=O)Oc3ccc(C=O)cc3)c2)cc1 | 0.813 ± 0.064
14 | COc1ccc(-c2[nH]c(-c3ccccc3)nc2SCC(=O)NC2CCCC2)cc1 | 0.875 ± 0.061
15 | CCN(C=Nc1sc2c(c1C#N)CC(C)(C)NC2(C)C)CC | 0.759 ± 0.059
16 | CCOC(=O)N1CCC(=C2c3ccc(Cl)cc3CCc3cccnc32)CC1 | 1.07 ± 0.24
17 | Cc1cc(OCC(=O)Nc2ccccc2-c2ccccc2)ccc1Br | 0.776 ± 0.073
18 | NC(CO)(CO)CO.O=C(c1ccccc1)c1ccc2n1CCC2C(=O)O (centres undefined) | 0.916 ± 0.18
19 | O=C(Nc1cc(C(F)(F)F)cc(C(F)(F)F)c1)c1cc2ccccc2o1 | 0.961 ± 0.082
20 | CC(=O)Nc1ccc(S(=O)(=O)N2CCCc3ccccc32)cc1 | 1.15 ± 0.092

Row | Structure (SMILES) | NF-kB reporter
21 | CN(C)CCCN1c2ccccc2CCc2ccc(Cl)cc21.Cl | 0.559 ± 0.098
22 | CCCCOc1ccc(C(=O)Nc2cc(-c3nc4ccccc4o3)ccc2OC)cc1 | 1.08 ± 0.066
23 | CCOC(=O)c1c(N)sc(C(=O)N2CCCC(C(N)=O)C2)c1C (centres undefined) | 0.442 ± 0.15
24 | Cn1nc(CNC(=O)c2cccc3ccccc23)cc1C1CC1 | 1.18 ± 0.067
25 | CCOc1ccc(CN(CCc2ccc3c(c2)OCO3)Cc2cccc3ccccc23)cc1 | 0.73 ± 0.071
26 | Cc1cnc(C(=O)O)c[n+]1[O-] | 1.09 ± 0.085
27 | O=S(=O)(c1ccc(F)cc1)N1CCC(c2nc3ccccc3[nH]2)CC1 | 1.19 ± 0.085
28 | O=C(Cn1cnc(-c2ccc(Cl)cc2)cc1=O)N1CCOCC1 | 1.07 ± 0.29
29 | O=C(C=Cc1ccc(O)cc1)c1ccc(O)cc1O | 1.33 ± 0.36
30 | Cc1cc(OC2CCN(S(=O)(=O)CCc3ccccc3)C2)cc(=O)n1C (centres undefined) | 1.13 ± 0.069
31 | CCCC(=O)Nc1ccc(N2CCCCC2)cc1 | 0.833 ± 0.067
32 | CN(C)CCOC(c1ccc(Cl)cc1)c1ccccn1.O=C(O)/C=C\C(=O)O (centres undefined) | 0.87 ± 0.12
33 | CS(=O)(=O)Nc1cccc(F)c1 | 1.12 ± 0.088
34 | CCOc1ccc(N=Cc2c(Nc3ccc(OCC)cc3)nc3ccccn3c2=O)cc1 | 1.17 ± 0.13
35 | Cc1cnc2c(c1SCC(=O)N1CCc3ccccc31)c(=O)n(C)c(=O)n2C | 1.01 ± 0.057
36 | CCOC(=O)c1ccc(N2C(=O)CC(N3CCN(c4ccc([N+](=O)[O-])cc4)CC3)C2=O)cc1 (centres undefined) | 0.813 ± 0.072
37 | CS(=O)(=O)C1CC2CCC(C1)N2C(=O)c1cccc(Oc2ccc(F)cc2)c1 (centres undefined) | 1.07 ± 0.09
38 | Cn1ccc(C(=O)Nc2nc(C(C)(C)C)cs2)n1 | 0.805 ± 0.063
39 | NC(=S)c1cc2ccc(O)cc2oc1=O | 0.808 ± 0.16
